Source: PubChem (several laboratories)
In the library only some 12% were active in any assay of this set; here they are far more common.
L major viab – reduces viability of Leishmania major promastigotes; resazurin fluorescence viability; inhibition, % at 10 µM; 200,000 tested, 9% active; in the data active = inhibition above about 50%;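 also: promastigotes grown with compound for 44 hours at 28 °C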
CHOP inhibitor – blocks CHOP induction under ER stress. inhibition, % at 10 µM. CHO-K1 CHOP-promoter luciferase, tunicamycin-induced, 15-18 h. 220,000 tested, 3.8% active;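 active = compounds that reduced the stress-induced luciferase reporter signal by more than about 70% of percent inhibition, limit read from the data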;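 also: 0% = tunicamycin plus vehicle and 100% = wells without tunicamycin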
WT yeast gro inh – growth inhibition of WT yeast, mitochondrial fusion screen; mitochondrial fusion phenotypic screen, WT strain; inhibition, % at 10 µM; 190,000 tested, 2.1% active; AID 1362; in the data active = inhibition above about 58%; tested in S. cerevisiae
Arbovirus anti – arbovirus infection inhibition; AID 1251; arbovirus infection cell-based antiviral screen; inhibition, % at 10 µM; 200,000 tested, 0.37% active; in the data active = inhibition above about 30%
Numbers without * were called inactive; . = no result given.

SMILES | L major viab | CHOP inhibitor | WT yeast gro inh | Arbovirus anti
Cc1csc(NC(=O)C2CCN(C(=O)c3ccccc3C)CC2)n1 | 3 | -3 | 16 | -5
c1cncc(Nc2nc(-c3cccs3)cs2)c1 | 13 | 25 | 2 | 7
CCC1Oc2ccc(C)cc2N(CC(=O)NCCN2C(C)CCCC2C)C1=O (stereo not drawn) | 2 | 11 | 10 | -5
Cc1ccc(O)c(C2=NCCNC(C(F)(F)C(F)F)=C2)c1 | -8 | 19 | 6 | 8
C/C(=N\NC(=O)COc1ccc(C)cc1C(C)C)c1ccc(-n2ccnc2)cc1 | 49 | 93* | 54 | -28
CCCCOc1ccc(Br)cc1/C(C)=N/NC1=NCCN1 | 101* | . | 77 | -36
Cc1onc(-c2ccccc2)c1CNS(=O)(=O)c1cccc(Br)c1 | . | 3 | . | .
Cc1ccc(C(=O)N2CCN(c3ccc(NC(=O)c4ccc(Br)o4)cc3)CC2)cc1 | 5 | 72* | . | -38
ONC(=Nc1cccc(C(F)(F)F)c1)c1cccnc1 | . | 14 | . | .
O=[N+]([O-])c1ccc(/C=N/n2c(CO)nc3ccccc32)s1 | 100* | 14 | 11 | -6
Fc1ccc(OCCCCCN2CCCC2)cc1 | 87* | -3 | 1 | 21
CCN1CC(c2ccccc2)C(c2ccc(Cl)cc2)=N1 (stereo not drawn) | 0 | 79* | 25 | 8
Nc1nc(Nc2ccccc2)nc2ccccc12 | 80* | -13 | 39 | -7
O=C(NC1CCCCC1)C(c1ccccc1)N1CCc2ccccc21 (stereo not drawn) | 50* | 53 | 0 | -21
CCOC(=O)c1cnc2c(OC)cccc2c1N1CCN(c2ccc(OC)cc2)CC1 | 21 | 83* | 37 | -2
COc1cc(/C=C(\C#N)c2ccccn2)cc(OC)c1O | . | -5 | . | .
S=C(NC1CCCCC1)N1CCN(C/C=C/c2ccccc2)CC1 | 94* | 26 | 38 | 9
CN(C)S(=O)(=O)c1ccc(C(=O)NCC(=O)N/N=C/c2ccccc2Cl)cc1 | 68* | 17 | -5 | 12
Cc1cccn2c(=O)c(C=NCc3ccco3)c(Nc3ccc(SC(F)F)cc3)nc12 | 91* | 11 | 83* | -19
N#C/C(=C\c1cn[nH]c1-c1ccccc1)C(=O)NC1CCCCCC1 | 26 | 72* | 4 | -18
Cc1ccc(Cl)cc1NC(=O)N[C@@H](CC(C)C)C(=O)O | . | 11 | . | .
COc1ccc(-c2cc(-c3c(O)c(OC)c4occc4c3OC)[nH]n2)cc1 | 9 | 86* | 33 | 12
CCOc1ccc2c(c1)C(=NNC(=O)c1ccncc1)c1cc(OCC)ccc1-2 | 100* | -5 | -1 | -12
Cc1cc(C)c(C)c(OCC(=O)N2CCCCCC2)c1 | -1 | 31 | 5 | -2
CCOC(=O)c1nc(NCc2ccccc2F)c2ccccc2n1 | 50 | 20 | -21 | -4
SMILES | L major viab | CHOP inhibitor | WT yeast gro inh | Arbovirus anti
O=C(c1ccco1)n1nc(-c2ccc(Cl)cc2)nc1NCc1ccco1 | -2 | 17 | 0 | -10
CC(C)CC(/C(O)=C(\C#N)c1nc2ccccc2[nH]1)N1C(=O)c2ccccc2C1=O (stereo not drawn) | 65* | 45 | 9 | -10
O=C(O)C1SCCN1S(=O)(=O)c1ccc(N=NN2CCOCC2)cc1 (stereo not drawn) | -4 | -6 | 3 | 8
NNC(=O)c1sc2cc(C(F)(F)F)cnc2c1-c1cccs1 | 1 | 3 | 5 | 1
COc1ccc(NC(=S)Nc2ccc(OCc3ccccc3)cc2)c(OC)c1 | 21 | 15 | 67* | 3
O=C(O)CCN1C(=O)/C(=C\c2ccc(-c3nc4ccccc4s3)o2)SC1=S | -6 | 74* | -25 | 26
O=C(NCc1nc(-c2ccccc2)no1)c1ccc2c(c1)OCO2 | -5 | 0 | -3 | 5
COC(=O)CN1C(=S)N(c2ccc(OC)cc2)C(=O)/C1=C/c1cccs1 | 69* | 33 | 13 | -9
COc1ccc(CCNc2cc(N3CCN(C(=O)c4ccccc4F)CC3)ccc2[N+](=O)[O-])cc1OC | 30 | -14 | 15 | 3
Cc1cc(Nc2ccccc2)c2c([N+](=O)[O-])c(C)cc(C)c2n1 | 6 | 92* | 56 | -5
COCCCNC(=S)Nc1c(C)cc(C)cc1C | . | -20 | . | .
CCOc1ccc(NC(=O)c2csc3c2CCCC3)cc1 | -6 | 3 | 11 | -14
CCOP(=O)(c1ccccc1)c1nc(-c2ccccc2Cl)oc1N1CCCCC1 (stereo not drawn) | 36 | 42 | 66* | -35
Cc1ccc(S(=O)(=O)CNC(=S)c2cccc(Cl)c2)cc1 | -5 | -18 | 69* | 11
